High-throughput results: PubChem BioAssay, Emory University Molecular Libraries Screening Center
This is one part of a sample in which hits are shown more often than they occur.
14-3-3g Raf: 14-3-3 gamma protein interaction modulation. FP, 14-3-3gamma / TMR-pS259-Raf peptide binding. 0.19% of 160,000 active. inhibition, % at 40 µM. P61981; in the data active means inhibition above about 30%;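 further: 0% = protein plus tracer without compound and 100% = blank with tracer alone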
Target sequence (P61981 whole entry, looked up): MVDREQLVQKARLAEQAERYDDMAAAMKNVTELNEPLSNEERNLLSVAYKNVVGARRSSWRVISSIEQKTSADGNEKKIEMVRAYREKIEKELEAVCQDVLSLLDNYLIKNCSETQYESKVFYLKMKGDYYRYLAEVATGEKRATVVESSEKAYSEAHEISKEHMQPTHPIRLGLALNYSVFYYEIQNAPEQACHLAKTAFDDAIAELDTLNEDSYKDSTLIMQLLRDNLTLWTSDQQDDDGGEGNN
Active calls of the source: *.

SMILES | 14-3-3g Raf
Cc1cccc(Nc2ccc3noc4c3c2C(=O)c2ccccc2-4)c1 | -126.0
CNC(=O)C(Sc1ccccc1)c1ccccc1 (stereo not given) | 124.8*
Cc1ccc(OCc2nc(-c3cccc([N+](=O)[O-])c3)no2)c(Br)c1 | -5.0
CSc1ccc(OC(=O)c2ccccc2F)cc1 | -5.0
OC(CN1CCOCC1)CN(c1ccccc1)c1ccccc1 (stereo not given) | 92.3*
NC(=O)c1ccccc1NC(=O)c1cccc(F)c1 | 1.8
CC(=O)Oc1ccc2ccccc2c1C=Nc1cc([N+](=O)[O-])ccc1C | 87.0*
O=C(Nc1ccc2c(c1)C(=O)c1ccccc1C2=O)c1ccc(Br)cc1 | -17.5
CCC(=O)N1CCc2cc(S(=O)(=O)CCC(=O)N3CCN(c4ccccn4)CC3)ccc21 | 13.7
COc1ccccc1-n1nnnc1SCc1ccccc1 | -1.5
Cc1ccccc1CNC(=O)c1ccc(N(C)S(=O)(=O)c2ccccc2)cc1 | -4.5
O=C1c2ccccc2-c2onc3ccc(NCc4ccco4)c1c23 | 81.9*
CCOC(=O)c1c(NC(=O)COc2ccc([N+](=O)[O-])c(C)c2)sc2c1CCC(CC)C2 (stereo not given) | -1.1
CN(c1ccc(C(=O)NCc2ccccc2)cc1)S(=O)(=O)c1ccccc1 | -4.2
O=C(C1CC1)N1CCc2cc(Br)cc(S(=O)(=O)NC(c3ccccc3)c3ccccc3)c21 | -43.4
COc1ccc(CCNc2nc3ccccc3nc2NS(=O)(=O)c2ccc(C)cc2)cc1OC | -10.4
CN(CCc1ccccn1)C(=O)c1ccc(Cn2c(=S)[nH]c3ccc(Br)cc3c2=O)cc1 | -2.5
CCCC1=NN(C(=O)c2ccccn2)C(O)(C(F)(F)F)C1 (stereo not given) | -8.2
COC(=O)c1c(Cl)nc(Cl)c([N+](=O)[O-])c1Cl | 56.0*
Cc1ccccc1C(=O)Nc1ccccc1C(=O)Nc1ccccc1 | 35.1*
COc1ccc2c(c1)C=CC1(O2)N(C)c2ccccc2C1(C)C (stereo not given) | -6.1
CN(C)c1ccc(-c2nc3cc(N=Cc4cc(Cl)ccc4O)ccc3o2)cc1 | -36.5
Cn1c(=O)c(Nc2ccc(Br)cc2)c2c3c(cccc31)C(=O)c1ccccc1-2 | 151.2*
O=C(O)c1c(Cl)nc(Cl)c([N+](=O)[O-])c1Cl | 2.7
Cc1cc(C)c2oc(-c3cccc(NC(=O)c4ccc(Br)o4)c3C)nc2c1 | -82.2
SMILES | 14-3-3g Raf
Cc1ccc(N2C(=S)NC3CC2(C)Oc2ccc(Cl)cc23)cc1 (stereo not given) | 3.6
CCOc1cc(C2C(C(=O)OC)=CN(C(C)C)C=C2C(=O)OC)ccc1O | -2.5
CC1=C(C(=O)Nc2ccccc2)C(c2ccc([N+](=O)[O-])cc2)NC(=S)N1 (stereo not given) | 3.5
COCCNc1ncnc2ccc(Br)cc12 | 8.4
Cc1ccc(-c2nc3cc(N=Cc4cc(Cl)ccc4O)ccc3o2)cc1 | -6.8
CCOc1ccc2noc3c2c1C(=O)c1ccccc1-3 | 4.0
Cc1ccc(NC(=O)c2ccccc2C)cc1I | -5.6
COc1ccccc1NC(=O)c1cc2cc([N+](=O)[O-])ccc2oc1=N | -8.0
Nc1ccc(C(=O)Nc2ccc(N)cc2N)cc1 | -32.8
CCCCNc1ncc2cc3ccccc3nc2c1C#N | 90.0*
O=C(Cn1cc2c(n1)CCCC2)NCc1cccs1 | -3.9
Oc1ccc(Cl)cc1C=Nc1ccc(-c2nc3cc(Cl)ccc3o2)cc1 | 84.5*
CCCCCn1c(N)c(C#N)c2nc3ccccc3nc21 | -7.5
CC(NC(=O)CN1C(=O)C2C3C=CC(C3)C2C1=O)C12CC3CC(CC(C3)C1)C2 (stereo not given) | -9.9
CC(Oc1ccccc1)C(=O)N1CC(=O)Nc2ccc(Br)cc2C1c1ccc(F)cc1 (stereo not given) | -11.9
O=C(Nc1nc2ccc(Cl)cc2s1)c1cccc(C(F)(F)F)c1 | -5.8
Cc1ccc2nc(-c3ccc(N4C(=O)CC(N5CCCN(C)CC5)C4=O)cc3)sc2c1 (stereo not given) | -143.7
COc1ccc(-n2nc3ccc(NC(=O)c4ccc5ccccc5c4)cc3n2)cc1 | -7.5
O=[N+]([O-])c1ccc(N2CCCC2)c(S(=O)(=O)N2CCOCC2)c1 | -4.5
CC(=O)c1c2c3c(cccc3n(C)c1=O)C(=O)c1ccccc1-2 | 31.7*
CC(C)C1=CC23CCC4C(C)(C(=O)O)CCCC4(C)C2CC1C1C(=O)OC(=O)C13 (stereo not given) | 47.0*
COc1ccc2c(c1N)C(=O)c1ccccc1C2=O | -80.5
CCN(CC)c1ccc2cc(-c3nnc(Nc4ccc(OC)c(OC)c4)s3)c(=O)oc2c1 | -18.2
CC(C)C1=CC23CCC4C(C)(C(=O)O)CCCC4(C)C2CC1C1C(=O)N(c2ccc(O)cc2)C(=O)C13 (stereo not given) | -24.2
Cc1ccc([N+](=O)[O-])cc1S(=O)(=O)N1CCCCC1 | 5.0
SMILES | 14-3-3g Raf
O=C(Nn1cnnc1)C(Sc1ccccc1)c1ccccc1 (stereo not given) | 0.5
CCOc1ccc(-c2nc3cc(N=Cc4cc([N+](=O)[O-])ccc4O)ccc3o2)cc1 | -7.0
Cc1ccc(CCNC(=O)c2c[nH]c3ccc(S(=O)(=O)Nc4ccc(C(C)C)cc4)cc3c2=O)cc1 | 3.1
COc1ccccc1-n1nc(C(=O)Nc2cnc3ccccc3c2)c2ccccc2c1=O | 3.0
CC(C)Cn1c(=O)c(C(=O)Nc2cccnc2)c(O)c2ccccc21 | -0.5
O=C(Oc1ccc(C2CCCCC2)cc1)c1ccccc1F | 31.3*
OC(CN1CCOCC1)CN1CCOCC1 | -5.1
Cc1ccc(Cn2c(SCC(N)=O)nc3c2c(=O)[nH]c(=O)n3C)cc1 | 15.9
CCCCCCCNc1c2c3c(cccc3n(C)c1=O)C(=O)c1ccccc1-2 | 16.4
C=CCN=c1cc(-c2ccccc2)oc2ccc(C)cc12 | -12.1
O=C(O)c1ccc2c(c1)C1C=CCC1C(C(=O)O)N2 (stereo not given) | 36.3*
Cc1ccccc1-c1nc2cc(N=Cc3cc(Cl)cc([N+](=O)[O-])c3O)ccc2o1 | -5.5
COc1cccc(C2C(C(=O)OCCc3ccccc3)=C(C)NC3=C2C(=O)CCC3)c1OC (stereo not given) | -5.7
COCCNc1ncnc2ccccc12 | 31.1*
Cc1ccccc1NC(=O)c1cc2ccccc2c(C=Nc2ccc([N+](=O)[O-])cc2O)c1O | -105.5
O=C(OCCN1CCCCC1)c1ccccc1F | -2.6
CC1CCN(S(=O)(=O)N2CCC(C(=O)NCc3ccccn3)CC2)CC1 | -4.3
Cn1c(=O)c(C(=O)NCCO)c(O)c2ccccc21 | -0.5
COc1ccccc1C1Nc2ccc(C(=O)O)cc2C2C=CCC21 (stereo not given) | -75.2
CCOC(=O)C(=O)C(C#N)c1ccccc1 (stereo not given) | -6.8
O=C(CCn1c(=S)oc2ccccc21)Nc1ccc(Cl)c(C(F)(F)F)c1 | 0.8
CCOC(=O)c1ccc2c(c1)C1C=CCC1C(C(=O)O)N2 (stereo not given) | -48.3
O=C1C(c2ccccc2F)N(CCc2ccccc2)C(=O)CN1C1CCCCCC1 (stereo not given) | -1.8
Cn1c(=O)c2c(SCc3cccc(C(F)(F)F)c3)nc(-c3ccc([N+](=O)[O-])cc3)nc2n(C)c1=O | -2.5
